Unmarked numbers belong to inactive results.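 How the source made its calls: active = MAPPIT score above the 99th percentile of random reference set scores in the same batch; inactive = at or below it.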

These results are taken from the supplement of paper PMC10105736.

Holding throughout (assay): MAPPIT interaction score (arbitrary units); higher = stronger binary interaction signal, active = hit call of the paper
One experiment has as its target CG32846. As to conditions: MAPPIT configuration: N-N; pair source set: screen_1.
The target in the next experiment is Git. As to conditions: MAPPIT configuration: N-N; pair source set: screen_2.
The next experiment has as its target Mst87F. The note with it: MAPPIT configuration: N-N; pair source set: screen_2.
The next experiment concerns the target CG3565. As to conditions: MAPPIT configuration: N-N; pair source set: DPIM.
In the next experiment the target is CG9588. As to conditions: MAPPIT configuration: N-N; pair source set: Lit-BS-16.
The target of another experiment is Prosalpha2. The note with it: MAPPIT configuration: N-N; pair source set: Lit-BM-16.
In the next experiment the target is Rpn1. As to conditions: MAPPIT configuration: N-N; pair source set: Lit-BM-16.
The next experiment addresses Rpt1. As to conditions: MAPPIT configuration: N-C; pair source set: Lit-BM-16.
Another experiment deals with Rpt6. The note with it: MAPPIT configuration: N-C; pair source set: Lit-BM-16.
The target of the next experiment is CG34345. The note with it: pair source set: RRS.
Another experiment concerns the target CG3473. The note with it: MAPPIT configuration: N-N; pair source set: screen_2.
A further experiment addresses Ubc2. As to conditions: MAPPIT configuration: N-N; pair source set: screen_2.
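Further: HEK293T cells with Epo stimulation, STAT-responsive firefly luciferase reporter, fold induction versus unstimulated cells divided by the larger fold induction of two negative controls lacking either bait or prey.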

B1: unk (protein)
chain: MLANETNKLLLSSQQEKPNHYTYLKEFRVEQCQSFLQHKCNQHRPFVCFNWHFQNQRRRRPVRKRDGTFNYSADNYCTKYDETTGICPEGDECPYLHRTAGDTERRYHLRYYKTCMCVHDTDSRGYCVKNGLHCAFAHGMQDQRPPVYDIKELETLQNAESTLDSTNALNALDKERNLMNEDPKWQDTNYVLANYKTEPCKRPPRLCRQGYACPQYHNSKDKRRSPRKYKYRSTPCPNVKHGEEWGEPGNCEAGDNCQYCHTRTEQQFHPEIYKSTKCNDVQQAGYCPRSVFCAFAHVEPCSMDDPRENSLSASLANTSLLTRSSAPINIPNTTLSNSINDFNSGSFAVNIPSSSLTYSPTNHANLFNVDAFNYGGSNKLSNSLSATQNDSSLFFPSRIISPGFGDGLSISPSVRISELNTIRDDINSSSVGNSLFENTLNTAKNAFSLQSLQSQNNSDLGRITNELLTKNAQIHKLNGRFEDMACKLKIAELHRDKAKQEAQEWKERYDLAQIQLNLPAELRDLSIQKLKQLQSKLRTDLEEVDKVLYLENAKKCMKCEENNRTVTLEPCNHLSICNTCAESVTECPYCQVPVITTHT
In the case of B1, the MAPPIT interaction score with CG32846 is -2.23; with Git, 1.05; in the experiment with Mst87F it was 0.54.

B2: Rpt2 (protein)
chain: MGQNQSAQGGAGEKKDDKDKKKKYEPPIPTRVGKKKRRAKGPDAAMKLPQVTPHTRCRLKLLKLERIKDYLMMEDEFIRNQERLKPQDEKNEEERSKVDDLRGTPMSVGNLEEIIDDNHAIVSTSVGSEHYVSILSFVDKDQLEPGCSVLLNHKVHAVVGVLSDDTDPMVTVMKLEKAPQETYADIGGLDTQIQEIKESVELPLTHPEYYEEMGIKPPKGVILYGPPGTGKTLLAKAVANQTSATFLRVVGSELIQKYLGDGPKLVRELFRVAEEHAPSIVFIDEIDAVGTKRYDSNSGGEREIQRTMLELLNQLDGFDSRGDVKVIMATNRIETLDPALIRPGRIDRKIEFPLPDEKTKRRIFTIHTSRMTLAEDVNLSELIMAKDDLSGADIKAICTEAGLMALRERRMKVTNEDFKKSKESVLYRKKEGTPEGLYL
B2: the MAPPIT interaction score with CG3565 was 2.71 (active); in the experiment with CG9588, 0.822; with Prosalpha2, 2.86 (active); in the experiment with Rpn1, 6.22 (active); with Rpt1, 1.56; with Rpt6, 0.824.

B3: MCU (protein)
chain: MSRNRAAMVSAFRLFLRPATTTTHRSLALRLAPGTTFALHLRPCHELQQHRSFASTAEDGETDKHKKPTTGEDIYVEYVNGMPHMTVRLPSRNELCQFALKPISHNVGDLLAMLRAEDRGIDRAAVINKHGVRIASSCTIESLLDDSFSIQINNRTLDVNPPKRDKVTLESMDKVGDVRKVIAQLYEAFNVGEYQLEKSNQLAKELETLRYELEPLEEKKLELSKKAARRTNFMTWMGLGLMSVQFGILARLTWWEYSWDIMEPVTYFVTYGTTMAMYAYYCVTKREYMMEDVKNREFSLSLYRNAKKVQFDVEHYNELKRKSAELEYNLRRINDPLNMQLPSHLVRTQENTPPTLTEEKAERKYT
Regarding B3, the MAPPIT interaction score in the experiment with CG34345 (MAPPIT configuration: N-C) was 0.433; with CG34345 (MAPPIT configuration: N-N), 0.157.

B4: Iru (protein)
chain: MAEAMVVEDRPAEAKRFFCHMCNVEINIPNSDFTCPLCANGFVEELPANAPEMDSSTAGASGSARSGSSGSGSSGSHDTLSRGSSSSGSQVNVESLRNDIVSLLNMRNVPNLEITIEPNRRHSNVLHLGGFGGPSGSDSARGLTAGGRVRPANLDRLDNVLFDFLQSLPLAGATAEIVTGPGGGGVGGGGNSHMFFMGNPGDYAWGREGLDTIVTQMLNQMETSGPPPLSAQRINEIPNVQINAEEVNRKIQCSICWDDFKIDETVRKLPCSHLYHENCIVPWLNLHSTCPICRKSLADDGNDADDEFVMLDAFGPEMAADGSNSERRSASTATGTDNPSPANNPSQAAAEGGRTRPDANPAQAARNNIFTFDDDNMFLD
As to B4, the MAPPIT interaction score in the experiment with CG3473 was 0.831; in the experiment with Ubc2, 0.234.
